Rows were chosen to be rich in hits. Some 1.6% of all compounds tested hit in one or more screens of this group.
12-LOX inh = Primary qHTS assay for inhibitors of human arachidonate 12S-lipoxygenase (ALOX12): Round 2; Potency, µM (titrated, usually from 108 µM), usual class: inhibitors; purified 12hLO, xylenol orange hydroperoxide absorbance; AID 1671190, 2021; 1.1% of 580,000 active
Target sequence (P18054 whole entry, looked up): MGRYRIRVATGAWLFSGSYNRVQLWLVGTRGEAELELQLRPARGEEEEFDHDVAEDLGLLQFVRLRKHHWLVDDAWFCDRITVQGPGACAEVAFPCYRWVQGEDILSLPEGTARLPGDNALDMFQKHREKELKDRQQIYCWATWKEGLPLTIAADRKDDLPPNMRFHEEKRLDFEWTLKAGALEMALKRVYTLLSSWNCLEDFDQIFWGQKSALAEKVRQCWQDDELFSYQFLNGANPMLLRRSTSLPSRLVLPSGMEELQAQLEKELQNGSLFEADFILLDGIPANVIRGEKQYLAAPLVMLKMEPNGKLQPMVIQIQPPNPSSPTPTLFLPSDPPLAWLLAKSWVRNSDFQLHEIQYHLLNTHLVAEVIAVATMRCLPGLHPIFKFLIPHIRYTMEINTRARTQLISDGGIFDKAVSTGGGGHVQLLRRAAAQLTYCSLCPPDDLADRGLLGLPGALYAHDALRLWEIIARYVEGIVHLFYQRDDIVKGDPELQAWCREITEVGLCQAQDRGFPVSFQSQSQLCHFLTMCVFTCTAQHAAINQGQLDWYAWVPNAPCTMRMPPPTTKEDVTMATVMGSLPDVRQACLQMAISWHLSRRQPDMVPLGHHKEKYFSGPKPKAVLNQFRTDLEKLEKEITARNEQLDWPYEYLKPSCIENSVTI
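Purified human 12hLO (150 nM final) in 25 mM Hepes, 0.01% Triton X-100, pH 7.0 was preincubated 15 min at room temperature with compound. Then 40 uM arachidonic acid was added, 30 min. Hydroperoxide was read by Fe-XO absorbance ratio 573/405 nm.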
gsp agonist = qHTS for Agonist of gsp, the Etiologic Mutation Responsible for Fibrous Dysplasia/McCune-Albright Syndrome: qHTS | gsp mutant cells, cAMP HTRF, 30 min | Potency, µM (titrated, usually from 76.9 µM), most hits filed as activators | 0.13% of 340,000 active | AID 624287, 2012; active = well fitted activation curve with a large enough effect; inconclusive = small, poorly fitted or top-dose-only effect, or another doubt; inactive = no such curve, though single readings can be large or run the other way; cell line not stated here;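 note: phosphodiesterase inhibitor Ro 20-1724 added with compounds to block cAMP breakdown; nearly all actives have a fitted effect of over 60% in size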
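Cells in DMEM/10% FBS with G418 were pretreated with compounds in DMSO plus […] (300 uM stock) for 30 min at 37C. cAMP was measured by HTRF (cAMP-d2 plus anti-cAMP antibody-K) after 30 min at room temperature.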
gsp antag = qHTS for Antagonists of gsp, the Etiologic Mutation Responsible for Fibrous Dysplasia/McCune-Albright Syndrome: qHTS | Potency, µM (doses to about 76.9 µM), hits mostly inhibitors | 0.4% of 340,000 active | gsp-mutant cells, cAMP HTRF, 30 min | AID 624288, 2012; calls by dose curve; cell line not stated here;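 note: intracellular cAMP measured with PDE inhibitor Ro 20-1724 present during compound exposure; nearly all actives have a fitted effect of over 65% in size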
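G418-selected cells were plated in DMEM/10% FBS for 16-24 h at 37C, then treated with compounds plus the PDE inhibitor […] (300 uM solution added) for 30 min at 37C. Intracellular cAMP was measured by HTRF after 30 min lysis at room temperature.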
Mito fusion act = qHTS Assay for Small Molecule Inhibitors of Mitochondrial Division or Activators of Mitochondrial Fusion; Potency, µM (series often up to 46.1 µM), actives largely listed as activators; 0.23% of 320,000 active; S. cerevisiae fusion-defective mutant growth rescue, CellTiterGlo 48 h; AID 485298, 2010; note: nearly all actives have a fitted effect of over 45% in size
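Growth-rescue viability read-out: after 48 h at the non-permissive 37C in glycerol/ethanol YPEG, yeast mitochondrial fusion mutants are measured by CellTiterGlo luminescence; compounds (23 nl pinned per well) restoring growth score as division inhibitors or fusion activators.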
FUS yeast rescue = qHTS for Suppressors of FUS Proteinopathy: Primary screen using FUS-linked yeast assay; S. cerevisiae FUS-expressing, growth rescue, OD600, 24 h; Potency, µM (top dose mostly 76.6 µM), actives largely listed as activators; 0.24% of 390,000 active; note: nearly all actives have a fitted effect of over 55% in size
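Toxicity suppression screen in FUS-yeast. Cells induced with 2% galactose, starting OD 0.005, treated 24hr at 30C with compounds at multiple final concentrations; growth by OD600.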
Numbers stand for hits; ! = not active in a repeat; [ ] = dose if it differs, or a comment. Unless noted, calls come from the whole dose curve; as a rule, active = well fitted curve in the direction sought with a large enough effect; inconclusive = small, poorly fitted or top-dose-only effect, or another doubt; inactive = no such curve, though single readings can be large; an effect the other way counts as inactive or inconclusive.

What do the screens show for `COc1ccc(-n2c(-c3ccc(Br)cc3)n[nH]c2=S)cc1`?
12-LOX inh: inconclusive; gsp agonist: inactive; gsp antag: inactive; Mito fusion act: inactive; FUS yeast rescue: inactive

What do the screens show for `COc1ccc(-c2nc(CSCC(=O)NC3CCCCCC3)co2)cc1`?
12-LOX inh: inactive

How did COC(=O)[C@@]12CCCCN1[C@H](c1ccc(-c3ccc(OC)cc3)c(OC)c1)[C@@H]1C(=O)N(C)C(=O)[C@@H]12 do in these assays?
12-LOX inh: inactive; gsp antag: inactive; Mito fusion act: 13µM; FUS yeast rescue: inactive

What do the screens show for `CC(C)(C)C1CCC(C(=O)NN)CC1` (stereo not given)?
12-LOX inh: inactive

Results for COc1ccc2c(c1)OC[C@H]1[C@H]2N2C(=O)CN(CCc3c[nH]c4ccccc34)C(=O)[C@@]2(C)[C@H]1c1ccccc1 ?
12-LOX inh: inactive; gsp agonist: inactive; gsp antag: inactive; Mito fusion act: inactive; FUS yeast rescue: 22µM

How did CC(OC(=O)Cn1[nH]c(=O)c2ccccc2c1=O)C(=O)Nc1ccc(Br)cc1 (stereo not given) do in these assays?
12-LOX inh: inactive

What do the screens show for `C#Cc1ccc([C@H]2C=C(C(=O)O)O[C@@H](OCc3ccc(CO)cc3)C2)cc1`?
12-LOX inh: 44.7µM; gsp antag: inactive; Mito fusion act: inactive; FUS yeast rescue: inactive

Results for N#CC1(Br)C(=N)c2ccccc2CC12CCCCC2 (stereo not given) ?
12-LOX inh: 0.56µM

Results for CCOC(=O)c1ccc(NC(=O)c2c(NCc3sccc3C)sc3c2CCCCC3)cc1 ?
12-LOX inh: 11µM; FUS yeast rescue: inconclusive

What do the screens show for `CCc1ccc(Nc2n[n+](-c3ccccc3)c(-c3c(Cl)cccc3Cl)s2)cc1`?
12-LOX inh: inconclusive; gsp antag: 32µM; Mito fusion act: inactive; FUS yeast rescue: inactive

What do the screens show for `CC(=O)Nc1ccc(S(=O)(=O)Nc2nc3ccccc3nc2Cl)cc1`?
gsp agonist: 7.9µM; gsp antag: inactive; Mito fusion act: inactive; FUS yeast rescue: inactive

Results for N#Cc1ccc(OCC(=O)c2ccc3c(c2)OCCO3)cc1 ?
12-LOX inh: inactive

Results for CCc1ccc(Nc2ccc(C(=O)O)cc2[N+](=O)[O-])cc1 ?
12-LOX inh: inactive; gsp agonist: inactive[15.4 µM]; gsp antag: inactive; Mito fusion act: 20µM; FUS yeast rescue: inactive

How did C/C(=N\NC(=O)c1cc2c(s1)CCC(C)C2)c1ccc[nH]1 (stereo not given) do in these assays?
12-LOX inh: inactive; gsp agonist: inactive; gsp antag: inactive; Mito fusion act: inactive; FUS yeast rescue: inactive

What do the screens show for `N#CC(=C(\N)Sc1ccccc1N)/C(C#N)=C(/N)Sc1ccccc1N`?
Mito fusion act: 18.4µM

What do the screens show for `O=C(Nc1ccc(Cl)cc1)c1nc2c(o1)CCN(Cc1ccc3cn[nH]c3c1)CC2`?
12-LOX inh: inactive

Results for C=C(c1cccc2ccccc12)P(=O)(O)O ?
12-LOX inh: 13µM; gsp agonist: inactive; gsp antag: inactive; Mito fusion act: inactive; FUS yeast rescue: inconclusive

How did Cn1c(=O)c2nc(SCCC(=O)O)n(Cc3ccc(F)cc3)c2n(C)c1=O do in these assays?
12-LOX inh: inactive

Results for COC(=O)/C=C1\S/C(=N\N=C\CC(=O)OC)NC1=O ?
12-LOX inh: inconclusive; gsp agonist: inactive[15.4 µM]; gsp antag: inactive; Mito fusion act: inactive; FUS yeast rescue: 31.6µM

How did COc1cccc(OC)c1OCCCN1CCC(Cc2ccccc2)CC1 do in these assays?
12-LOX inh: 11µM; gsp agonist: inactive; gsp antag: inactive; Mito fusion act: inactive; FUS yeast rescue: inactive

How did N#Cc1cccc(NC(=O)NCc2ccccn2)c1 do in these assays?
12-LOX inh: inactive

Screening results as filed in PubChem BioAssay.
